Screens deposited in PubChem by several laboratories.
Hits are enriched below; roughly 4% of the tested compounds scored in any of these assays.
FBA Mtb inh: inhibits M. tuberculosis FBA enzyme. 360,000 compounds, 2.3% hits. inhibition, % at 1 µM. purified M. tuberculosis FBA, fluorescence read-out. AID 588726. P9WQA3; in the data active = inhibition above about 27%
GDH-TPI inh: GDH-TPI coupled enzyme inhibition counter-screen; 360,000 compounds, 1.2% hits; GDH-TPI coupled enzyme counterscreen, NADH absorbance; AID 588335; inhibition, % at 4.8 µM; in the data active = inhibition above about 30%
RecA intein inh: inhibitors of M. tuberculosis RecA intein splicing; P9WHJ3; cell-free RecA intein splicing, fluorescence; inhibition, % (concentration not given with the values); 290,000 compounds, 0.75% hits; in the data active = inhibition above about 30%; inconclusive = no clear call, values can overlap the other calls
Rv3671c inh: inhibits the M. tuberculosis serine protease Rv3671c; inhibition, % at 5.96 µM; 320,000 compounds, 0.048% hits; P9WHR9; in the data active = inhibition above about 38%;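 note: extracellular domain of Rv3671c used as enzyme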
Mtb bLac sens: beta-lactam sensitization of Mtb H37Rv | AID 434955 | inhibition, % at 25 µM | 330,000 compounds, 0.27% hits | M. tuberculosis H37Rv growth with meropenem, percent inhibition;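 note: growth measured after seven days incubation then overnight dye step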
UGM FP inh: Mtb UDP-galactopyranose mutase inhibition. P9WIQ1. inhibition, % at 10 µM. 320,000 compounds, 0.06% hits. purified UGM, fluorescence polarization probe displacement; in the data active = inhibition above about 10%, passing the limit was not always enough; inconclusive = no clear call, values can overlap the other calls
Target sequence (P9WIQ1 whole entry, looked up): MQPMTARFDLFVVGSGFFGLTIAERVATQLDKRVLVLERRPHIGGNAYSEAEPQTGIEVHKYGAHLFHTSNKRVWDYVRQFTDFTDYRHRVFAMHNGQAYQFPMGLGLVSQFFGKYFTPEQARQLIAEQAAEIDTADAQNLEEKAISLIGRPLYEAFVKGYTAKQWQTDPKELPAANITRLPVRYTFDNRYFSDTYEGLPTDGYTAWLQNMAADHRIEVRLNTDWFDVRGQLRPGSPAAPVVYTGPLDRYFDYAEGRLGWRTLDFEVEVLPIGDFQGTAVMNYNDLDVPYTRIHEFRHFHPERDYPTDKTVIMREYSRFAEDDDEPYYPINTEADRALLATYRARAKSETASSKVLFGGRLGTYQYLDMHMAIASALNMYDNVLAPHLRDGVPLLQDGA
GFP chromo cs: counter-screen: blocks GFP chromophore formation | shares compounds with RecA intein inh | cell-free GFP chromophore formation, fluorescence | EC50, µM | 2,100 compounds, 83% hits
Large screens that a line does not name were inactive (follow-up assays come after a bar, where shown). Unless noted, the rule behind the calls is not given here.

CCCn1c(CC)nc([N+](=O)[O-])c1S(=O)(=O)c1ccccc1	RecA intein inh 46 | GFP chromo cs inactive
O=S(=O)(Nc1cc2nc3ccccc3nc2n1Cc1ccccc1)c1ccc(Cl)cc1	RecA intein inh 60.2 | GFP chromo cs 6.29
CN(C)c1ccc(C(=O)c2ccc(O)cc2O)cc1	none
COc1ccc(C2C(=O)NN=C2C)cc1 (stereo unspecified)	none (no result: RecA intein inh, Rv3671c inh, Mtb bLac sens, UGM FP inh)
Fc1ccc(-[n+]2nc(Nc3ccccc3)sc2-c2c3ccccc3cc3ccccc23)cc1	RecA intein inh 48.6 | GFP chromo cs 16.4
Cc1nnc(NC(=O)c2oc3ccccc3c2C)s1	none
Cc1cc(C)c(C)c(S(=O)(=O)NCCCn2ccnc2)c1C	none (no result: RecA intein inh)
CC1=NNC(=O)C1Cc1ccccc1 (stereo unspecified)	RecA intein inh 96 | GFP chromo cs 0.66
CCOC(=O)CNC(=O)C1(NC(=O)CNC(=O)OCc2ccccc2)CCCC1	none (no result: RecA intein inh, Rv3671c inh, Mtb bLac sens, UGM FP inh)
CCOc1ccc(N2C(=O)/C(=C\c3ccc(OC)c(O)c3)S(=O)(=O)C2c2cccc([N+](=O)[O-])c2)cc1 (stereo unspecified)	RecA intein inh 82 | GFP chromo cs 14
CSc1nnc(NC(=O)c2nc(S(=O)(=O)Cc3cccc(C)c3)ncc2Cl)s1	RecA intein inh 81 | GFP chromo cs 18
CC1CCc2c(sc3nc(C(C)(C)C)nc(N4CCN(C(=O)CCl)CC4)c23)C1 (stereo unspecified)	RecA intein inh 82.9 | GFP chromo cs 0.958
CCc1[nH]nc2c1C1(CCN(C(=O)c3ccccc3)CC1)C(C#N)=C(N)O2	RecA intein inh 66.5 | GFP chromo cs 29.1
CN(C)CC/C=C1\c2ccccc2Sc2ccc(Cl)cc21	none
CCOC(=O)c1ccc(NC(=O)Cn2ncc(Cl)c(Cl)c2=O)cc1	RecA intein inh 62.1 | GFP chromo cs 12.9
CC(=O)NC(=S)c1c(N)n(Cc2ccccc2)c(=O)n(C)c1=O	RecA intein inh 33 (no result: FBA Mtb inh, GDH-TPI inh) | GFP chromo cs inactive
COc1ccc(CCCNC(=O)C2(C)Cc3c(-c4ccc5c(c4)OCO5)ccnc3O2)cc1 (stereo unspecified)	none (no result: RecA intein inh, Rv3671c inh, Mtb bLac sens, UGM FP inh)
COc1cc(C=C2C(=O)c3ccccc3C2=O)ccc1O	RecA intein inh 46 | GFP chromo cs inactive
COc1cccc(C(C)(O)c2nc(-c3cccc4cccnc34)cs2)c1 (stereo unspecified)	none (no result: RecA intein inh, Rv3671c inh, Mtb bLac sens, UGM FP inh)
CCS(=O)(=O)N1CCc2nc(-c3ccccc3)sc2C1	none
O=C1C(Nc2ccccc2)=C/C(=N/S(=O)(=O)c2cccs2)c2ccccc21	RecA intein inh 38.5 | GFP chromo cs 0.277
CCOC(=O)c1c(S(=O)(=O)NCc2ccco2)c(C)n(C)c1C	none
COc1ccc([C@H]2CC(=O)C=C(c3ccc4c(c3)sc3ccccc34)C2)cc1	none (no result: RecA intein inh)
Cn1cnc2c(=O)sc3ccccc3c21	none
CC(C)S(=O)(=O)C1=NSC2=NC(=O)/C(=C\c3ccc(OC(=O)c4ccco4)cc3)C(=N)N21	RecA intein inh 34 | GFP chromo cs inactive
COc1cc(CNC(=O)c2cc(-c3cc(Cl)ccc3C)n[nH]2)cc(OC)c1	none (no result: RecA intein inh, Rv3671c inh, Mtb bLac sens, UGM FP inh)
COc1ccc(C(=O)N2CCCC(c3cc(C(=O)NCc4cccnc4)no3)C2)cc1 (stereo unspecified)	none (no result: RecA intein inh, Rv3671c inh, Mtb bLac sens, UGM FP inh)
COC(=O)COc1c(Cl)cc(C(c2c(C)[nH][nH]c2=O)c2c(C)[nH][nH]c2=O)cc1OC	RecA intein inh 95.7 (no result: Rv3671c inh) | GFP chromo cs 0.577
O=C(CSc1nnc(C2CC2)n1CC1CCCO1)Nc1ccc(Cl)cc1 (stereo unspecified)	none (no result: RecA intein inh)
c1ccc(-c2nc3nc4ccccc4nc3n2Cc2ccco2)cc1	none
Cc1ccc2oc(C(=O)NCCCN3CCOCC3)c(C)c2c1	none
CCOc1ccccc1Oc1coc2cc(OC(=O)N(C)C)ccc2c1=O	none
CC(C)[C@H](NC(=O)c1ccccc1)C(=O)OCC(=O)Nc1sccc1C(N)=O	none (no result: RecA intein inh)
CCOC1=C2CN(S(=O)(=O)c3ccc(C)cc3)[C@H](c3cccc(Cl)c3)C[C@@H]2N(S(=O)(=O)c2ccccc2[N+](=O)[O-])[C@H](c2ccccc2)C1	none (no result: GDH-TPI inh, RecA intein inh, Rv3671c inh, Mtb bLac sens, UGM FP inh)
CCCCCCCCCCOC(=O)Cn1c(COc2cccc(C)c2)[n+](C)c2ccccc21	RecA intein inh 55 | GFP chromo cs 9.4
